Consider 108 sequences from PubChem BioAssay AID1508600 (Functional Genomics Laboratory (NCATS/FGL), 2020).

Out of some 53,000 sequences screened, about 3,700 (7%) were called active. Many of the other results were omitted from the sample, so actives are more common in it than they were. Unmarked numbers belong to inactive results.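 Rule for the calls: active = gene knockdowns whose robust z-score for IL-1 alpha signal is at least 2 or at most -2, so actives lie on both sides; inactive = the rest.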

The nature of this test: Components of the Cytosolic LPS Sensing Pathway: Gene Identification via Genome-wide siRNA Screen.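 Note: robust z of the log signal after scaling to non-targeting control siRNA wells of the plate.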 The following applies: RAW264.7 macrophages, IL-1a HTRF, actives lie on both sides, screened at 100 nM (by protocol), cells primed 5 h with Pam3CSK4 first. A digest of the protocol:
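Mouse macrophage line RAW264.7 is transfected with siRNA (100 nM final), grown 48h, primed with TLR ligand Pam3CSK4 5 h and given intracellular LipidA 24 h. IL-1a in supernatant is read by HTRF and viability by luminescence.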
For orientation: TR-FRET usually uses a lanthanide donor and a delayed reading to cut background.
Take GGAUAUGCACUGUUUUCAATT against Nudt16: the z-score is 2.28 (active).

Regarding GGUUCAAAUGUUGCAUAGUTT against Klrc2, the z-score is 0.597.

As for GGCUGUCAGUGUUUACAGGTT against Srd5a1, the z-score is -0.247.

Regarding GACCUACCAGAUGAAGGUCTT against Vmn1r28, the z-score is 0.29.

Regarding GCUCCUUUAGUCCUCACCATT against Mrpl10, the z-score is -2.15 (active).

Turning to GCAGGAUGUGACAGAUACATT against Pdcd2, the z-score is 0.185.

As to GGCUGCUCGAAUCAGUCAUTT against Slc27a3, the z-score was 0.237.

As to CGAACUUCAAGACUGUGAUTT against Cep95, the z-score is -0.248.

With CGUGCAAGCAGUGAUUUUGTT against Smpx, the z-score is -1.33.

On to GGCCAAGAUUAGAUUGCUUTT against Senp2, for which the z-score was 2.57 (active).

Turning to GGAGCGAGUAGACAUUCUGTT against Rdh13, the z-score was 1.72.

In the case of GCAAAUUCACCGGAAAAUGTT against Sorbs3, the z-score is 1.04.

CCCUGUACCUAGCUCAAGATT against Ecel1: the z-score was -0.693.

As to GGGAUAGCUGUCUUUCAUUTT against Extl3, the z-score is -1.02.

Take GCCAACCAGGAUUUUACAATT against Fga: the z-score was 0.463.

Turning to GGAGCAGAUUAAAUCCCUGTT against Krt8, the z-score is 2.46 (active).

Turning to GGAAGAUACAAGUCUUUUUTT against Akap12, the z-score is 1.85.

As to GGGUGUGAAAGUCAAUAAATT against 4930591A17Rik, the z-score is 1.02.

For GGACAAAAGACACAUGUUGTT against Miip, the z-score is -0.674.

For GGCUGAAGCGCAAGAGGAATT against Wdr46, the z-score is 2.68 (active).

With CCGACUGUUAAAGUGGUGUTT against Arih1, the z-score is 0.608.

Take GGGAAUAUGUCUUGUGAUATT against Ddo: the z-score is 0.141.

Take GCUCUCAGCAAAAACCGAGTT against Kif26b: the z-score was 2.98 (active).

With GGAUUUAUCCCAAAAUCUATT against Tmem26, the z-score is 0.42.

On to GGGAAGAGUGGUGCAAUGATT against Olfr155, for which the z-score is 0.835.

In the case of GGGAUGGACAAGUUGUACUTT against Renbp, the z-score is -0.101.

With CGAUAUGAAGCGAAAUAUCTT against Pmpca, the z-score was 0.528.

As to GCCCAGAUCAAUUUGAGCGTT against Grhl2, the z-score was -0.674.

Regarding GGAGUCUGCUGGUUUAGUGTT against Fmc1, the z-score is 0.0551.

For GGUGGUCACCAAGAAGUUUTT against Prps2, the z-score is 2.52 (active).

As to GGGAAACACCUGGGUGCUUTT against Ctrl, the z-score was -1.07.

As to GGAGGAACAGAAGAAACUCTT against Tma7, the z-score was -0.0481.

Take GGAUAUUUCAGUUGGCGGGTT against Lama2: the z-score is -0.158.

Take GCUAUUAGGAAAUGAAAGATT against Ncald: the z-score is 0.384.

In the case of CCACAUCUGAGACUAUUCATT against Crhr1, the z-score is 2.46 (active).

Consider GCUACAGAACCUGCUCUACTT against Thoc5, for which the z-score is 0.391.

Take GGGCUUAAGGAAUAAACCATT against Phtf2: the z-score was -0.317.

On to GCCUAGUGACCCUUUACUATT against Stx1a, for which the z-score is 0.51.

GGUCAGAAGAGAUCAAAAGTT against Ttc23: the z-score is -0.0386.

GGAAAUCGAAUGAAUAACCTT against Klf12: the z-score is 3.45 (active).

As to GGAAACAGUAGAAGAUGAGTT against Fam220a, the z-score is 0.151.

As to GGUCGUCCAGCUGAAGAACTT against Mecr, the z-score was 0.721.

On to GGCAGGACAUUCUCAAAUCTT against Praf2, for which the z-score was 2.51 (active).

As to GGUUCUUGUUCAUUCUCUUTT against Slc4a4, the z-score is -0.0837.

With GGUCAUCAUGAGCCCAUGUTT against Olfr1341, the z-score is -1.72.

Consider GGAAAAACAGCUUAACACUTT against Pate4, for which the z-score was 0.66.

Regarding GGGCUCUGUGGAAAUCAUGTT against Rnf187, the z-score was -0.043.

Regarding GGUUCGACUUUCUUUGCCATT against Ola1, the z-score was -0.614.

For the sequence GGACCAUUCUGGCUACUCATT against Ankrd34b, the z-score was -2.17 (active).

Consider GGUGGACAUGUGGAAUGAUTT against Ubxn11, for which the z-score was 0.463.

With GGAACAGGAAUAUGAAAGATT against Olfr836, the z-score is -0.903.

GGUUGAAGGAGUGUUUUAUTT against Rtcb: the z-score is 2.09 (active).

On to GGAAAAUUCCAGAAACCAUTT against Mettl8, for which the z-score is 0.608.

Take GCUGUACACAGUGAGGAAGTT against Gcat: the z-score was 5.42 (active).

On to CCAGAAUGUAAAACAACCGTT against Zfp365, for which the z-score was 0.588.

For GGUGAUCGUGGUGUGGAACTT against Extl2, the z-score was 0.941.

For GGGUCCAGUAUCCAUCAAATT against Sf3a1, the z-score is -2.7 (active).

For the sequence GGGCUUACCGUAUAACUUUTT against Nptn, the z-score was 1.4.

As to GGAAUGCAAUGACAAAUGATT against Kank3, the z-score is 0.198.

Regarding GGAAGAGCAGGAGGAAACATT against Mea1, the z-score was -2.01 (active).

As to GCUAAUAACUGUUCACAUATT against Magi1, the z-score was 1.97.

Regarding CCGCGUGUUCCUUCUGAUUTT against S1pr3, the z-score is 1.43.

On to GGUUGCGUGUGGUUACUAUTT against Herc4, for which the z-score is 0.161.

As to GGCACGAGGCAGAAUUUUATT against Kctd3, the z-score is 0.696.

Consider GGCUCCAAGGGAUUUGGUUTT against Rbfox1, for which the z-score was 2.77 (active).

CCAAGGGUUGUUAAGUAUUTT against Cdh26: the z-score is 1.08.

On to GGUCUUUAGAAUUAGGCUCTT against Pml, for which the z-score was 0.188.

As to GGAACUGGCCAAUUACUACTT against Rdm1, the z-score is -1.29.

As for GGGCGUAGAAACAGCAACUTT against Ushbp1, the z-score is -2.14 (active).

Consider GGUCCUCCCAUAAUCUAGUTT against Lrrc75a, for which the z-score was 1.18.

Consider GGAUGUCUCGGCAUAGUUCTT against Lpar1, for which the z-score is -0.64.

As for GCAGAGAUACCUAUCAAAGTT against Angptl4, the z-score was 1.16.

Consider CGAGCCAUACCUUCAACUGTT against Ncoa2, for which the z-score is -0.815.

CCUAAACCCAUUCCAGUCUTT against Dpm3: the z-score is 0.104.

Regarding GGCAAGAUGAAUUAAAAUGTT against Gcfc2, the z-score is -0.964.

For GCGUGAGUCCCUAUAUGAATT against Tmem177, the z-score was 2.98 (active).

Consider GCCUCCUAGUAUUUACAUGTT against Ube2j2, for which the z-score is 0.8.

Take GCUAACUGCACUCCGAGAUTT against Asap1: the z-score is -0.266.

Take GCACAUACAGAGCUCGUCUTT against Zkscan6: the z-score is -0.471.

Regarding GCGAUUCCUAGAGCUGAGCTT against Git1, the z-score is -2.5 (active).

As to CCACGAGAAGUGGAUAUUATT against Plcxd3, the z-score was -1.1.

In the case of CCACCUGUCGAGAUGUCGUTT against Ppp1r13b, the z-score was 1.1.

Regarding GCAGCUAAAACAAGUUUGATT against Sntg2, the z-score is -0.565.

For the sequence CCAAGUUAGUGGAUGAAUGTT against Ugt2b35, the z-score was -0.555.

For CCAGAAUGUAAACUUGGUCTT against Trpv6, the z-score is 0.0508.

As to GCAGAAUGUCACUAAGUGCTT against Sdcbp2, the z-score was 0.271.

On to GGAAAGCAGACAUCGACCUTT against Rps18, for which the z-score is -0.848.

As to GCCGUUUAUUCAUUGCACUTT against Cdc123, the z-score was 1.21.

On to CGCUAUGAGGCAGCUAAUUTT against Psma6, for which the z-score is -2.27 (active).

As to GCUUGAUCGCUUUCAACUCTT against Coro7, the z-score was 0.734.

Take CCUUCCUGUCCAUGUACCUTT against Olfr412: the z-score is 0.879.

As for GGCAGUCUUGUCCCUUGUATT against Myl12a, the z-score is -0.74.

For GGAAGACUCACGGCUCAAATT against Ccdc124, the z-score was -1.48.

Consider GGUUCAAUUCAAGUCUUUATT against Olfr195, for which the z-score was 0.339.

GGUGGCCAUUCUUCUGUUCTT against Dynll1: the z-score was 2.19 (active).

Consider CCAUGUGUAAAGGGAGAAATT against Nxph2, for which the z-score was 0.893.

Turning to AGUGAAACUAAACUGGAGUTT against 2610318N02Rik, the z-score was 1.41.

Turning to GCAAGAAGGGACACAGUUUTT against Plk1, the z-score was 0.276.

With GGGACGGAGAAAAGCUUUUTT against Olfr419, the z-score is 3.92 (active).

On to CGAUAAAAGACCCAAAUUATT against Emx2, for which the z-score was 1.86.

On to GGCAGAACUACUUUUAUAGTT against Cldn17, for which the z-score was 0.436.

For the sequence GGAUAAUUGAUCAUAGAGGTT against Ufm1, the z-score is -0.495.

With CCAGUCCAUUGAAUAGUUCTT against Papola, the z-score is 0.329.

For GGCAAAGUUUGGGAUUACATT against Ntng1, the z-score was 1.17.

On to GGAUGUUUGGACAAUCUAUTT against Itga4, for which the z-score was 0.634.

In the case of CGUGUUCUAUGAUGGUAAUTT against Selenoo, the z-score was -0.197.

Take GGUAACCUGAUGGCUGAAATT against Zfp692: the z-score was 2.79 (active).

Regarding CCUUGGCAGGUAUAGUGUUTT against Klk9, the z-score is -1.09.
